# Only some compounds are listed: those with a hit (about 4.5% of all), similar ones and a draw of the others.
# aSyn 5UTR inh – 5' untranslated region of α-synuclein, MLPCN primary screen. alpha-synuclein 5'UTR reporter, inhibitor activity. 0.82% of 300,000 active. inhibition, % (tested at 7.5 µM); in the data active = inhibition above about 60%;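 also: H4 neuroglioblastoma cells stably carrying SNCA 5'UTR luciferase fusion; 0% = DMSO wells and 100% = positive control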
# Jurkat NFkB inh – inhibitors of the PMA/ionomycin-induced NF-kB reporter in Jurkat cells; PMA/ionomycin-induced NF-kB luciferase reporter, luminescence; inhibition, % at 4 µM; 0.53% of 330,000 active; in the data active = inhibition above about 50%
# Mdm2 MdmX PPI – disrupts the human Mdm2-MdmX interaction; O15151+Q00987; SaOS-2 split-luciferase Mdm2/MdmX complementation, luminescence; inhibition, % at 8 µM; 3% of 330,000 active; AID 485346;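 active = inhibition of at least 50% at 8 µM in the primary screen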
# Target sequence (O15151 whole entry, looked up): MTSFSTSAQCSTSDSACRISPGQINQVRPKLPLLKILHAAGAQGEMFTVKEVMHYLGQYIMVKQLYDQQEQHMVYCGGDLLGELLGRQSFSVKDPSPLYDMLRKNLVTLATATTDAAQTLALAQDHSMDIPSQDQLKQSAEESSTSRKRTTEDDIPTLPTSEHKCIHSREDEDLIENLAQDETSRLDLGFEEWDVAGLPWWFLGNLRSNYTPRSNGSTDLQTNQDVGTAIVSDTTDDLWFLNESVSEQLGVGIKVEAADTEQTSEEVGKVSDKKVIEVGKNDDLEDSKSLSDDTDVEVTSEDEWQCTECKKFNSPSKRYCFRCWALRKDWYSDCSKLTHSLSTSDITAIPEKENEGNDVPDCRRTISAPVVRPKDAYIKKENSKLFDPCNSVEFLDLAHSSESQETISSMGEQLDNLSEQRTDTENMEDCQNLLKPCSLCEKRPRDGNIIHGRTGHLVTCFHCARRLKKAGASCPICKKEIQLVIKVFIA
# Target sequence (Q00987 whole entry, looked up): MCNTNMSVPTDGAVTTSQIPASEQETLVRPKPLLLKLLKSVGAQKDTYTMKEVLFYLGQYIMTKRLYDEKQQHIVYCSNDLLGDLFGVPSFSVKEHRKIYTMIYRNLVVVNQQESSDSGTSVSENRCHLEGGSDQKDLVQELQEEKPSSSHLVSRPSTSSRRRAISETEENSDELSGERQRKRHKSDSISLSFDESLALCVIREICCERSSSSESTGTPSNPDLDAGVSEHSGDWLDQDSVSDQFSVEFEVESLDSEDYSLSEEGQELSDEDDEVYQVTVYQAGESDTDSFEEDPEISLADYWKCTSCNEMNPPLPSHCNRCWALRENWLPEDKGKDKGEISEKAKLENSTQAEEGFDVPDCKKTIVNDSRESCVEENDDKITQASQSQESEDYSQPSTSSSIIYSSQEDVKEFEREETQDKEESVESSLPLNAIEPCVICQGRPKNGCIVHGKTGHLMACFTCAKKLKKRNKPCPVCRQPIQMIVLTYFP
# 697 NFkB inh – inhibitors of the PMA/ionomycin-induced NF-kB reporter in 697 B cells; 697 B-cell NF-kB luciferase reporter, 16 h; inhibition, % at 4 µM; 0.33% of 330,000 active; in the data active = inhibition above about 35%
# CSC inhib – blocks cancer stem cells; cancer stem cell-like cells viability, luminescence; inhibition, % at 7.5 µM; 1.1% of 300,000 active; in the data active = inhibition above about 75%; tested in HMLE shEcad cells
# Gli-Sufu block – blocks Gli-Sufu signaling in a luciferase reporter | inhibition, % at 5 µM | Sufu-KO-LIGHT fibroblasts, Gli luciferase reporter luminescence | 0.74% of 340,000 active;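 active = inhibition above about 55%, limit read from the data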;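 also: 0% = DMSO-treated cells and 100% = wells with medium but no cells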
# Mdm2 MdmX conf – confirmation of human Mdm2/MdmX interaction inhibitors; shares compounds with Mdm2 MdmX PPI; Mdm2-MdmX binding, luminescent assay; inhibition, % at 8 µM; 55% of 10,000 active; AID 489028; in the data active = inhibition above about 40%
# Full FLuc ctr – counter-screen for Mdm2/MdmX inhibitors: full-length luciferase; shares compounds with Mdm2 MdmX PPI; SaOS-2 full-length luciferase counterscreen, luminescence; inhibition, % at 8 µM; 77% of 6,200 active;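 active = mean inhibition at 8 µM reaching about 37%, which flags the compound as non-specific, limit read from the data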;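 also: p53-null SaOS-2 cells with luciferase driven by a doxycycline-inducible promoter; compound on cells about two nights before reading with doxycycline added after day one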
# * = called active by the depositor; nt = no result shown.
SMILES,aSyn 5UTR inh,Jurkat NFkB inh,Mdm2 MdmX PPI,697 NFkB inh,CSC inhib,Gli-Sufu block,Mdm2 MdmX conf,others
Cc1ccc(C(=O)c2cc([N+](=O)[O-])ccc2N2CC(C)OC(C)C2)cc1 (centres undefined),-39,46,42,-52,49,7,nt,
CC(C)c1cccc(-c2ccc3c(c2)S(=O)(=O)c2cccc(C(=O)NCc4ccccc4)c2C3=O)c1,nt,-3,59*,-7,nt,-13,30,
O=S(=O)(c1cccs1)N1CCN(c2ccnc3cc(Cl)ccc23)CC1,47,24,57*,8,nt,5,23,
Clc1ccc(-c2cn3cccnc3n2)cc1,-132,-68,12,-39,7,-36,nt,
Cc1cc(NC(=O)CSc2nc(C(C)C)nc3ccccc23)no1,1,24,39,-14,39,3,nt,
CC(C)(C)c1ccc(NC(=O)NC2CCCc3ccccc32)cc1 (centres undefined),-55,24,70*,-22,64,-12,53*,Full FLuc ctr=70*
O=C(NNC(=S)Nc1ccc(Cl)c(Cl)c1)c1ccccn1,68*,-1,79*,20,109*,-11,84*,Full FLuc ctr=48*
CCc1nnc(NC(=O)C2CCN(c3ncnc4sc(C)c(C)c34)CC2)s1,nt,6,53*,-2,-3,1,53*,Full FLuc ctr=81*
Cc1cccc(C)c1OCC(=O)N/N=C/c1ccc2c(c1)OCO2,-85,24,50*,-25,60,-3,59*,Full FLuc ctr=56*
CCn1c2ccccc2c2cnc(N=CN(C)C)c(C#N)c21,25,4,76*,20,-7,-14,87*,Full FLuc ctr=20
O=C(CCCc1ccccc1)NC1CC1,6,13,23,-8,3,-11,nt,
CC(C)c1cccc(-c2ccc3c(c2)S(=O)(=O)c2cccc(C(=O)NCc4ccccc4Cl)c2C3=O)c1,nt,-2,89*,10,31,6,16,
COc1ccc(S(=O)(=O)N2CCCCCC2)cc1NC(=O)c1c2c(nc3ccccc13)CCN(Cc1ccccc1)C2,4,0,1,-2,-2,11,nt,
COc1cccc(NC(=O)c2ccccc2)c1,nt,-58,-29,-40,-3,-36,nt,
COc1ccc(Nc2ccnc3ccccc23)cc1,-26,11,65*,4,-6,-6,57*,Full FLuc ctr=34
CCOc1cccc(CNCCO)c1OCc1ccc(Cl)cc1Cl,3,4,44,-14,nt,6,nt,
COc1cc(NC(=O)CCCNC(=O)Cn2cnc3sc(C)c(C)c3c2=O)cc(OC)c1OC,-6,-5,8,0,-18,-6,nt,
Cc1ccc(C(=O)Nc2cccc(S(=O)(=O)N3CCCC3)c2)o1,nt,7,14,-5,10,2,nt,
COc1ccc(/C=C/C(=O)NC(=S)NNC(=O)c2cnccn2)cc1,75*,26,74*,-11,98*,39,53*,Full FLuc ctr=53*
CCOc1ccccc1C1CC(=O)Nc2cc(OC)c(OC)c(OC)c21 (centres undefined),27,-7,44,27,8,13,nt,
COc1cc2c(O)c3c(c(-c4ccc5c(c4)OCO5)c2cc1OC)C(=O)OC3,108*,17,73*,-6,91*,nt,72*,Full FLuc ctr=26
O=S(=O)(c1ccccc1)c1ncc(C(F)(F)F)cc1O,3,-3,4,21,10,23,nt,
CCc1ccc(-c2nc(CN3CCC(C(=O)NCc4ccc(F)cc4)CC3)c(C)o2)cc1,18,5,58*,9,16,93*,42*,Full FLuc ctr=67*
Cc1cc(O)c(C(C)C)cc1C1(c2cc(C(C)C)c(O)cc2C)OC(=O)c2ccccc21,21,8,100*,-16,150*,2,58*,Full FLuc ctr=22
c1ccc(CNc2ncnc3c2cnn3Cc2ccccc2)cc1,15,48,58*,-13,48,-16,55*,Full FLuc ctr=70*
SMILES,aSyn 5UTR inh,Jurkat NFkB inh,Mdm2 MdmX PPI,697 NFkB inh,CSC inhib,Gli-Sufu block,Mdm2 MdmX conf,others
COC(=O)c1nn(-c2ccccc2)c(Cl)c1/C=N/OCc1ccc(Cl)cc1Cl,-1,7,58*,14,2,5,1,
COc1ccc(C(=O)Nc2ccncc2)cc1S(=O)(=O)N1CCOCC1,nt,-12,-9,-4,-12,-23,nt,
COCCn1c(SCC(=O)NC2CCCC(C)C2C)nc2ccccc2c1=O (centres undefined),nt,19,-15,-1,nt,5,nt,
Cc1ccc(-c2nc(NC(=O)c3cc(C(C)(C)C)nn3C)sc2C)cc1Cl,nt,14,38,-13,57,7,nt,
CCOc1ccc(NS(=O)(=O)c2cc(NC(=O)c3cccc(C)c3)ccc2Cl)cc1,6,17,51*,13,51,36,46*,Full FLuc ctr=79*
COc1c(/C=N/Nc2ccc([N+](=O)[O-])cc2[N+](=O)[O-])c(C)nn1-c1ccccc1,7,0,54*,4,17,5,14,
O=C(Cc1ccc([N+](=O)[O-])cc1)Nc1cccc(C(F)(F)F)c1,16,2,-10,-20,-2,7,nt,
O=C(N/N=C/c1ccccc1C(=O)O)c1cccc(S(=O)(=O)N2CCCCC2)c1,nt,-13,16,-6,nt,-2,nt,
COc1ccc(Cn2c(-c3ccc(OC)cc3)nc3ccccc32)cc1,-3,4,13,-18,5,-10,nt,
O=C(Nc1cccnc1)c1sc2cccc(F)c2c1Cl,-166,-102,18,-24,-4,-42,nt,
CCn1c(=O)c2sccc2n(Cc2cc(C(=O)OC)ccc2OC)c1=O,3,10,51*,2,-14,6,8,
O=C(CCC1CCCC1)N1CCC(N2CCCCCC2)CC1,-22,-17,0,4,44,10,nt,
CC(=O)Oc1ccccc1C1=NN(C(=O)/C=C/c2ccccc2)C(c2ccccc2)C1 (centres undefined),20,12,51*,16,32,2,6,
O=C(Cn1ccc2cc(S(=O)(=O)N3CCCC3)ccc21)NCc1ccco1,12,-16,15,-1,-4,13,nt,

# Screening results deposited in PubChem by several laboratories.
